Consider 20 compounds from PubChem BioAssay (NCATS).

“And” between values parts separate entries of the source, which are not always exact repeats. Equal values may be shown once. Inconclusive results are not listed. The source made the active and inactive calls. Unless noted, calls follow the shape of the dose curve; as a rule, active = well fitted curve in either direction with a large enough effect (not every such curve was filed as active); inconclusive = small, poorly fitted or top-dose-only effect, or another doubt; inactive = flat fitted curve, though single readings scatter.

Glucocorticoid receptor (Homo sapiens), sequence (P04150 whole entry, looked up): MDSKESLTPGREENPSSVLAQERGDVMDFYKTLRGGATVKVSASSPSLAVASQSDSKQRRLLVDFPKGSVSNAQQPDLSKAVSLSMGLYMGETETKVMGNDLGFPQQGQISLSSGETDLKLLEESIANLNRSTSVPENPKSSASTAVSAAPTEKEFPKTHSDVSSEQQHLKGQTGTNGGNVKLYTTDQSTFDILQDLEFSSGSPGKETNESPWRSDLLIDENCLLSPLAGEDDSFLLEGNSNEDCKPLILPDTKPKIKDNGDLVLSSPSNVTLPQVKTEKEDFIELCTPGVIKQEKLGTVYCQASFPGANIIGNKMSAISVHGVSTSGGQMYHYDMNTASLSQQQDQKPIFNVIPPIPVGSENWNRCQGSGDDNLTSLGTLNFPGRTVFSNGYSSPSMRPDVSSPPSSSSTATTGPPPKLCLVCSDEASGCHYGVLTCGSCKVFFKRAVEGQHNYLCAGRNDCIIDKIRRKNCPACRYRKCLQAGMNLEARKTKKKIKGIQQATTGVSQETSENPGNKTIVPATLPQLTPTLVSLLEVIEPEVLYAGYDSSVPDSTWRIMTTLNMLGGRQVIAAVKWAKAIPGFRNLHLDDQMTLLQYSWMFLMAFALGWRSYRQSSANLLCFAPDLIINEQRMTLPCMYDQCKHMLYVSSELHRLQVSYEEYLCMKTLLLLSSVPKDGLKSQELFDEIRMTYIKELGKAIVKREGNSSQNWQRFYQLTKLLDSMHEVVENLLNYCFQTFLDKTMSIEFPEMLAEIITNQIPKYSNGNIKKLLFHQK

System in one assay: not listed separately
The assay is described as follows: NFAT Signaling Pathway (AID 444).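 Also: carbachol stimulus at about its EC50 of 1 µM final; % is scaled to controls: 0 for no effect and ±100 for the full control effect.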 To be noted: Jurkat NFAT-bla M1, carbachol, beta-lactamase ratio, 5 h; at 17.2 µM (top of the series). The essentials: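 Read-out: CCF4 FRET ratio (460 nm/530 nm) after 1 h RT dye loading, used for %activity and AC50 from titration series. Cells: Jurkat NFAT-β-lactamase/M1 line, treated with compound plus 1 uM carbachol for 5 h, 37 °C.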
Take `C[C@]12CCC(=O)C=C1CC[C@@H]1[C@@H]2CC[C@]2(C)C(=O)CC[C@@H]12`: the activity change, negative = inhibition is 7.44% (inactive).

Consider `COc1ccc2c(c1)C13CCCC[C@@H]1C(C2)N(C)CC3` (stereo partly drawn), for which the activity change, negative = inhibition was -1.88% (inactive).

For `O=C(O)CCCc1ccc(N(CCCl)CCCl)cc1`, the activity change, negative = inhibition was -26.3% (inactive).

With `O=c1[nH]oc2c1CCNC2`, the activity change, negative = inhibition was -9.07% (inactive).

`COc1c2c(cc3c1OCO3)CCN(C)C2`: the activity change, negative = inhibition is -27% (inactive).

For `CNC(C)(C)Cc1ccccc1`, the activity change, negative = inhibition is -3.4% (inactive).

In the case of `CCC1(CC)C(=O)C=CNC1=O`, the activity change, negative = inhibition is -4.7% (inactive).

On to `[N-]=[N+]=CC(=O)OC[C@H](N)C(=O)O`, for which the activity change, negative = inhibition was -1.72% (inactive).

Consider `C[N+]1(C)[C@@H]2CC(OC(=O)[C@H](CO)c3ccccc3)C[C@H]1[C@@H]1O[C@@H]12` (stereo partly drawn), for which the activity change, negative = inhibition was -68.4% (active).

Consider `CC(C)c1cccc(C(C)C)c1O`, for which the activity change, negative = inhibition is -3.69% (inactive).

With `CC(NC(C)(C)C)C(=O)c1cccc(Cl)c1` (stereo not drawn), the activity change, negative = inhibition is -27.5% (inactive).

With `C#C[C@]1(O)CC[C@H]2[C@@H]3CCC4=CC(=O)CC[C@]4(C)[C@H]3CC[C@@]21C`, the activity change, negative = inhibition is 2.09% (inactive).

As to `O=C(CCCN1CCC2(CC1)C(=O)NCN2c1ccccc1)c1ccc(F)cc1`, the activity change, negative = inhibition was -4.55% (inactive).

On to `O=c1oc2ccccc2c(O)c1Cc1c(O)c2ccccc2oc1=O`, for which the activity change, negative = inhibition is -5.31% (inactive).

The assay is the same for the next values; noted with them: Jurkat NFAT-bla M1, carbachol, beta-lactamase ratio, 5 h; at 38 µM (top of the series).
On to `O=C(O)CCCc1ccc(N(CCCl)CCCl)cc1`, for which the activity change, negative = inhibition is -2.19% (inactive).

Regarding `O=c1[nH]oc2c1CCNC2`, the activity change, negative = inhibition was 9.6% (inactive).

With `CCCCC/C=C\C/C=C\C/C=C\C/C=C\CCCC(=O)NCC(=O)O`, the activity change, negative = inhibition is -2.7% (inactive).

`CC(C)c1cccc(C(C)C)c1O`: the activity change, negative = inhibition is 7.25% (inactive).

With `NCCc1ccc(O)cc1`, the activity change, negative = inhibition was 5.43% (inactive).

For `O=P1(N(CCCl)CCCl)NCCCO1` (stereo not drawn), the activity change, negative = inhibition was 4.3% (inactive).

With `O=C(CCCN1CCC2(CC1)C(=O)NCN2c1ccccc1)c1ccc(F)cc1`, the activity change, negative = inhibition is 10.5% (inactive).

System in a further assay: not listed separately
The assay is described as follows: Stat Signaling Pathway (AID 446).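 Also: ME-180 cervical cancer cells given 40 pM IL-6 alongside compound; SIE-controlled beta-lactamase reporter measured as 460/530 nm FRET emission ratio; % is scaled to controls: 0 for no effect and ±100 for the full control effect.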 To be noted: ME-180 SIE beta-lactamase reporter, IL-6 stimulated, 5 h; series mostly up to 17.2 µM; activity, negative = inhibition: at the top concentration. The essentials:
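Reporter line: ME-180 cervical carcinoma, SIE-beta-lactamase. Treatment: compound with 40 pM IL-6, 5 hrs, 37 C, in low-serum OPTI-MEM with 10 mM HEPES pH 7.3. Detection: 460/530 nm fluorescence.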
With `CC(C)N(CCC(C(N)=O)(c1ccccc1)c1ccccn1)C(C)C` (stereo not drawn), the “activity, negative = inhibition” value is 5.66% (inactive).

On to `C[C@]12CCC(=O)C=C1CC[C@@H]1[C@@H]2CC[C@]2(C)C(=O)CC[C@@H]12`, for which the “activity, negative = inhibition” value was 4.53% (inactive).

Regarding `COc1ccc2c(c1)C13CCCC[C@@H]1C(C2)N(C)CC3` (stereo partly drawn), the “activity, negative = inhibition” value is -1.07% (inactive).

Consider `O=C(O)CCCc1ccc(N(CCCl)CCCl)cc1`, for which the compound was classed as inactive.

As to `O=c1[nH]oc2c1CCNC2`, the call was inactive.

Turning to `COc1c2c(cc3c1OCO3)CCN(C)C2`, the “activity, negative = inhibition” value is -1.45% (inactive).

For the compound `CNC(C)(C)Cc1ccccc1`, the “activity, negative = inhibition” value is 22.2% (inactive).

As for `CCC1(CC)C(=O)C=CNC1=O`, the “activity, negative = inhibition” value was 0.778% (inactive).

On to `[N-]=[N+]=CC(=O)OC[C@H](N)C(=O)O`, for which the “activity, negative = inhibition” value is 2.17% (inactive).

Take `C[N+]1(C)[C@@H]2CC(OC(=O)[C@H](CO)c3ccccc3)C[C@H]1[C@@H]1O[C@@H]12` (stereo partly drawn): the “activity, negative = inhibition” value was 5.24% (inactive).

`CC(C)c1cccc(C(C)C)c1O`: the result was inactive.

Consider `CC(NC(C)(C)C)C(=O)c1cccc(Cl)c1` (stereo not drawn), for which the “activity, negative = inhibition” value was -3.15% (inactive).

On to `C#C[C@]1(O)CC[C@H]2[C@@H]3CCC4=CC(=O)CC[C@]4(C)[C@H]3CC[C@@]21C`, for which the “activity, negative = inhibition” value was 0.289% (inactive).

The next assay concerns the target Glucocorticoid receptor (Homo sapiens) (UniProt P04150). Briefly: GR-GFP Redistribution (AID 450;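 active = compounds whose dose series gives a full or clear partial fitted curve of increased nuclear translocation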; also: potency is read from the fitted curve at half-maximal effect). To be noted: U2OS GR-GFP nuclear translocation, laser cytometry, 2 h.
Take `Cc1ncsc1CCCl`: the Potency was > 46 µM (inactive).

For `COc1ccc2c(c1)C13CCCC[C@@H]1C(C2)N(C)CC3` (stereo partly drawn), the Potency is > 20.6 µM (inactive).

Take `O=c1[nH]oc2c1CCNC2`: the Potency was > 46 µM (inactive) and > 20.6 µM (inactive).

In the case of `CCCCC/C=C\C/C=C\C/C=C\C/C=C\CCCC(=O)NCC(=O)O`, the Potency was > 46 µM (inactive).

Turning to `COc1c2c(cc3c1OCO3)CCN(C)C2`, the Potency is > 20.6 µM (inactive).

As to `CNC(C)(C)Cc1ccccc1`, the Potency was > 20.6 µM (inactive).

On to `CCC1(CC)C(=O)C=CNC1=O`, for which the Potency was > 20.6 µM (inactive).

For `C[N+]1(C)[C@@H]2CC(OC(=O)[C@H](CO)c3ccccc3)C[C@H]1[C@@H]1O[C@@H]12` (stereo partly drawn), the Potency was > 20.6 µM (inactive).

Regarding `CC(NC(C)(C)C)C(=O)c1cccc(Cl)c1` (stereo not drawn), the Potency was > 20.6 µM (inactive).

Consider `NCCc1ccc(O)cc1`, for which the Potency is > 46 µM (inactive).

For the compound `O=P1(N(CCCl)CCCl)NCCCO1` (stereo not drawn), the Potency is > 46 µM (inactive).

Take `C=CCN1C[C@H](C)N([C@H](c2ccc(C(=O)N(CC)CC)cc2)c2cccc(OC)c2)C[C@H]1C`: the Potency was > 46 µM (inactive).

Take `C#C[C@]1(O)CC[C@H]2[C@@H]3CCC4=CC(=O)CC[C@]4(C)[C@H]3CC[C@@]21C`: the Potency is 0.338 µM (active).

On to `O=C(CCCN1CCC2(CC1)C(=O)NCN2c1ccccc1)c1ccc(F)cc1`, for which the Potency is > 46 µM (inactive) and > 20.6 µM (inactive).

The target is the same in a further assay. The assay is described as follows: GR-EFC Redistribution (AID 451; calls by dose curve; also: potency is read from the fitted curve at half-maximal effect). To be noted: CHO-K1 GR-EFC translocation, beta-gal luminescence, 2 h. The gist of the method:
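Translocation of GR-ED fusion to nuclear EA restores b-gal, read by luminescence after 1 h room-temperature detection. Engineered CHO-K1 biosensor cells, 1,000/well, exposed 2 h at 37 C to titrations up to 46 uM final.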
As for `Cc1ncsc1CCCl`, the Potency was > 46 µM (inactive).

As to `COc1ccc2c(c1)C13CCCC[C@@H]1C(C2)N(C)CC3` (stereo partly drawn), the Potency is > 20.6 µM (inactive).

In the case of `O=c1[nH]oc2c1CCNC2`, the Potency was > 46 µM (inactive) and > 20.6 µM (inactive).

Turning to `COc1c2c(cc3c1OCO3)CCN(C)C2`, the Potency was > 20.6 µM (inactive).

Turning to `CNC(C)(C)Cc1ccccc1`, the Potency is > 20.6 µM (inactive).

As to `CCC1(CC)C(=O)C=CNC1=O`, the Potency was > 20.6 µM (inactive).

Take `NCCc1ccc(O)cc1`: the Potency was > 46 µM (inactive).

On to `O=P1(N(CCCl)CCCl)NCCCO1` (stereo not drawn), for which the Potency was > 46 µM (inactive).

For the compound `C=CCN1C[C@H](C)N([C@H](c2ccc(C(=O)N(CC)CC)cc2)c2cccc(OC)c2)C[C@H]1C`, the Potency was > 46 µM (inactive).

For the compound `O=C(CCCN1CCC2(CC1)C(=O)NCN2c1ccccc1)c1ccc(F)cc1`, the Potency was > 46 µM (inactive) and > 20.6 µM (inactive).
